Measured values taken from publication PMC4336329 (PLoS ONE, 2015).
Out of some 310,000 compounds screened, about 14,000 (4.5%) showed an effect of 50% or more. Effects have a minus sign here. The sample as a whole holds a higher share of strong results than the screen did.

What follows are molecules tested against human ether-à-go-go-related gene (hERG) potassium channel (human, UniProt Q12809) (assay: primary screen, population patch clamp on CHO cells stably expressing hERG; higher = less effect of the substance).
Chain of human ether-à-go-go-related gene (hERG) potassium channel (Q12809 whole entry, looked up): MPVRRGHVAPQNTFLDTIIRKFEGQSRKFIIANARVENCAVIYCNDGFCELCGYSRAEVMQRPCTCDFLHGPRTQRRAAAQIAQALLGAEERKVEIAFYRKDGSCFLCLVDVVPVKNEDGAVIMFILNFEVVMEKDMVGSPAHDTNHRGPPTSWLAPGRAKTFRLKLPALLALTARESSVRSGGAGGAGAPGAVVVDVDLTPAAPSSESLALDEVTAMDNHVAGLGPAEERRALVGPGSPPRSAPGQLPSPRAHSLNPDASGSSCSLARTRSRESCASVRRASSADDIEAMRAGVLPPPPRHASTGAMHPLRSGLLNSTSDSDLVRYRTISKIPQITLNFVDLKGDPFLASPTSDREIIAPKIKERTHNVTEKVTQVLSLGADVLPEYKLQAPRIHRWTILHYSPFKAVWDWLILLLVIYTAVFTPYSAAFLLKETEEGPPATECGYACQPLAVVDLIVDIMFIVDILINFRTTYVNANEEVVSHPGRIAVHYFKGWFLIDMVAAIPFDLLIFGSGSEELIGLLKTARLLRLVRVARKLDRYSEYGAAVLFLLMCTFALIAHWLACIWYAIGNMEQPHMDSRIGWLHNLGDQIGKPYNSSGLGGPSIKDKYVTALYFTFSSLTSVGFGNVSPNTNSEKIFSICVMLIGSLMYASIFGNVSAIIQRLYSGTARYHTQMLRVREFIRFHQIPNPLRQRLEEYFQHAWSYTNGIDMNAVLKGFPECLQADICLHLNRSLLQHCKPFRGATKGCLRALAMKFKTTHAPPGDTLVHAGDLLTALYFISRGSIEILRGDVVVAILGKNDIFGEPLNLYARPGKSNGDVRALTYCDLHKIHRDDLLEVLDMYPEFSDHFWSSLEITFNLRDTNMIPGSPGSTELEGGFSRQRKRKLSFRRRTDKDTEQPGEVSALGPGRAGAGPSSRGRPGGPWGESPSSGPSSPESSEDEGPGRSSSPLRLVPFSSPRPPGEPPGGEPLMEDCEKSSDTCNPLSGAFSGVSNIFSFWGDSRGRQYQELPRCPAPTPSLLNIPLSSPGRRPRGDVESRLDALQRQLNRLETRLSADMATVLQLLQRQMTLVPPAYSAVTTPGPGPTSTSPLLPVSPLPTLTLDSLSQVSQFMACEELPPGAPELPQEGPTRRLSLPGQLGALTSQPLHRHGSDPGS
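Further: peak tail current of the secondary pulse compared with the same well before compound.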

Row | SMILES | hERG current change (%, negative = inhibition) at 10uM
1 | Cc1ccc(S(=O)(=O)NC(C)C(c2cccs2)N2CCN(C)CC2)cc1 (stereo not shown) | -18%
2 | CCCC1(c2ccccc2)NC(=O)N(CC(=O)Nc2cc(C)on2)C1=O (stereo not shown) | 23.6%
3 | O=C(NCCc1ccccc1)C1CCN(C(=O)c2ccc([N+](=O)[O-])cc2)CC1 | -63.2%
4 | Cn1cccc1Cc1nnc(SCC(=O)Nc2ccccc2F)n1-c1ccc(F)cc1 | -17.4%
5 | c1ccc(CCCN2CCOCC2)cc1 | 22.1%
6 | CS(=O)(=O)N(CC(O)Cn1c2ccccc2c2ccccc21)c1cccc2ccccc12 (stereo not shown) | 0.652%
7 | COc1ccc(NC(=O)C/C(C)=N/NC(=O)c2cnccn2)cc1 | 15.5%
8 | COc1ccc(C2C(C#N)=C(N)OC3=C2C(=O)CC(C)(C)C3)cc1 (stereo not shown) | 12.8%
9 | Cc1ccc2cc3cc(C(=O)NCCC(C)C)oc3nc2c1 | 8.43%
10 | CCOC(=O)c1cc2occc2n1CC(=O)N1CCN(C(=O)c2ccco2)CC1 | -36.8%
11 | CN(CC(=O)Nc1ccccc1Br)C(=O)C1CCN(C(=O)c2ccc(Cl)cc2)CC1 | -50.1%
12 | CS(=O)(=O)Nn1cnc2ccccc2c1=O | 10.7%
13 | COc1ccccc1C(=O)N(C1=NC(C)CS1)c1ccc(Cl)cc1 (stereo not shown) | 7.94%
14 | CCC(C)(C)NC(=O)C(c1ccc(OC)cc1)N(C(=O)CCC(=O)Nc1cc(C)on1)c1ccc2c(c1)OCCO2 (stereo not shown) | 11.1%
15 | CCN(C(=O)COC(=O)c1cc(-c2ccccc2)nc2c1c(C)nn2-c1ccccc1)C1CCS(=O)(=O)C1 (stereo not shown) | 21.5%
16 | c1ccc2c(NCCc3c[nH]c4ccccc34)c3ccccc3nc2c1 | -74.7%
17 | CSCCC1NC(=O)N(CC(=O)Nc2c(Cl)cc(Cl)cc2Cl)C1=O (stereo not shown) | -2.68%
18 | Cc1ccc(S(=O)(=O)N2CCN(c3ccccn3)CC2)cc1 | 4.96%
19 | Cc1ccc(NC(=O)c2nc[nH]c2C(=O)N2CCN(c3ccccc3)CC2)cc1 | 8.53%
20 | CC(C)CN(CC(C)C)C(=O)CN1C(=O)NC2(CCc3ccccc3C2)C1=O (stereo not shown) | -8.61%
21 | CC(C)Cn1c(SCC(=O)N2CCN(C(=O)c3ccco3)CC2)nc2ccccc2c1=O | -73.2%
22 | COc1cc2ccccc2cc1C(=O)N(CCN(C)C)c1nc2ccc(Br)cc2s1.Cl | 9.85%
23 | Cc1c(C(=O)N(Cc2ccc(N(C)C)cc2)CC2CCCO2)oc2ccccc12 (stereo not shown) | -26.5%
24 | Cc1ccc(S(=O)(=O)n2[nH]c(=O)cc2NC(=O)c2cccs2)cc1 | -0.667%
25 | Br.CCCCCCCCCn1ccc(=N)cc1 | -66%
26 | Cc1nc(Br)c(Br)c(C)c1Br | 14.4%
27 | Cc1ccc(S(=O)(=O)NC2(C(F)(F)F)NC(=O)N(c3ccc(F)cc3)C2=O)cc1 (stereo not shown) | 9.68%
28 | O=C(NCC1CCCO1)C1CCN(S(=O)(=O)c2cc(Cl)ccc2Cl)CC1 (stereo not shown) | -19%

Row | SMILES | hERG current change (%, negative = inhibition) at 10uM
29 | COCCOC(=O)/C(C#N)=C/c1cn(Cc2ccccc2)nc1-c1cccnc1 | -67.1%
30 | CC1CCc2c(sc(NC(=O)CCC(=O)O)c2C(=O)NC2CC2)C1 (stereo not shown) | 18.1%
31 | NC(=O)NC(=O)COC(=O)CNS(=O)(=O)c1ccc(F)c(F)c1F | 13.3%
32 | CC(C)C(c1nnnn1Cc1ccc(F)cc1)N1CCSCC1 (stereo not shown) | -20.7%
33 | O=C(NC(=S)N1CCOCC1)c1cc2ccccc2o1 | 12.7%
34 | CC(C)(C)C(=O)N1CCN(c2ncccc2C(F)(F)F)CC1 | 1.88%
35 | CCn1c(SCC(=O)Nc2ccccc2)nc2nc3c(cc2c1=O)COC(C)(C)C3 | -61.8%
36 | COC(=O)Cn1c(SCc2ccccc2)nc2ccccc21 | -13.8%
37 | CC1CCN(c2oc(-c3ccccc3F)nc2C#N)CC1 | -10.7%
38 | O=C(CN(Cc1ccc(F)cc1)C(=O)c1csnn1)NCc1ccc2c(c1)OCO2 | -64.5%
39 | CC(C)C(=O)NN(C(=O)c1ccccc1)c1ccccc1 | 20.4%
40 | Cc1c(NC(=O)c2ccc(Cl)nc2)cccc1-c1nc2cccnc2s1 | -48.1%
41 | Cl.O=C(COc1ccc(Br)cc1CNCCc1ccccc1)NCc1ccccc1 | -61.1%
42 | CCc1ccc(NC(=S)N(CCCN2CCN(C)CC2)Cc2cccs2)cc1 | -62.5%
43 | O=C1C(O)CC2c3ccccc3CC3(CCCC3)N12 (stereo not shown) | 6.83%
44 | COc1cc2c(C(=O)O)c(C)n(C)c2cc1Br | 20.3%
45 | COc1ccc(/C=N/n2c(-c3n[nH]c4c3CCC4)n[nH]c2=S)c(OC)c1OC | 20.7%
46 | Cn1c(COc2ccc(F)cc2)nc2ccccc21 | -0.759%
47 | CC(C)Cn1c(=O)c2c(nc3n2CC(C)CN3Cc2ccccc2)n(C)c1=O (stereo not shown) | -83.3%
48 | c1ccc(-c2nc3ccccn3c2NCc2ccc3c(c2)OCO3)cc1 | -36.1%
49 | OCC1(CCc2ccccc2)CCN(Cc2cc(F)ccc2-n2cccn2)CC1 | -78.1%
50 | Cc1ccc2c(c1)N(CCC(=O)NCCCOC(C)C)C(=O)C(C)O2 (stereo not shown) | -0.496%
51 | C/C(=C1\SC(N2CCOCC2)=NC1=O)c1ccc(C)cc1 | -10.8%
52 | CC(C)c1ccc(/C=C2\SC(=S)N(CCC(=O)NCCCn3ccnc3)C2=O)cc1 | -17.3%
53 | COc1ccnc(CN(C)C(=O)C2CCC(=O)N(CCN(C)C)C2)c1 (stereo not shown) | 17.5%
54 | c1ccc(CCN(Cc2ccccc2)Cc2nc(C3CC3)no2)cc1 | 10.2%
55 | Cc1ccc(Oc2ccc(OCC(=O)NC(C)C(=O)O)cc2)cc1 (stereo not shown) | -25.1%
